Screening results as filed in PubChem BioAssay.
AI-2 QS modul = modulates the Vibrio harveyi AI-2 quorum sensing system. 0.4% of 300,000 active. activity change, % at 7.5 µM. Vibrio harveyi JMH597 AI-2 luminescence/OD600 ratio, 9 h; active compounds read low; strain lacks LuxN and CqsS sensors; 0 = neutral-control median. AID 2094; in the data active = activity change below about -75%, passing the limit was not always enough; inconclusive = no clear call, values can overlap the other calls;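 note: luminescence divided by OD600 gain over 9 h not by final OD600 alone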
ARNT TACC3 PPI = disrupts binding between human ARNT and TACC3. 0.66% of 390,000 active. AlphaScreen His-ARNT PAS-B/GST-TACC3 binding, luminescence; TACC3 fragment carries E629A point mutation. inhibition, % at 9.99 µM. Q9Y6A5;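 active = mean inhibition of replicates at least 50% and at least half of replicates each reaching 50%; inconclusive = half or more replicates reach 50% but mean below 50%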
Rin1-Abl PPI inh = human Rin1-Abl interaction inhibition | P00519+Q13671 | TR-FRET Rin1/Abl binding, biochemical | inhibition, % at 7.35 µM | 0.4% of 360,000 active; in the data active = inhibition above about 5%, passing the limit was not always enough
sPLA2-III inh = Inhibits HGIII-sPLA2 liposome hydrolysis, primary screen | QFRET BODIPY PC-A2 liposome hydrolysis, fluorescence | inhibition, % at 12.2 µM | Q9NZ20 | 0.56% of 370,000 active;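 active = inhibition above mean plus 3 SD of compounds lying within the high and low control bounds, cut at about 19% in these data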
Target sequence (Q9NZ20 whole entry, looked up): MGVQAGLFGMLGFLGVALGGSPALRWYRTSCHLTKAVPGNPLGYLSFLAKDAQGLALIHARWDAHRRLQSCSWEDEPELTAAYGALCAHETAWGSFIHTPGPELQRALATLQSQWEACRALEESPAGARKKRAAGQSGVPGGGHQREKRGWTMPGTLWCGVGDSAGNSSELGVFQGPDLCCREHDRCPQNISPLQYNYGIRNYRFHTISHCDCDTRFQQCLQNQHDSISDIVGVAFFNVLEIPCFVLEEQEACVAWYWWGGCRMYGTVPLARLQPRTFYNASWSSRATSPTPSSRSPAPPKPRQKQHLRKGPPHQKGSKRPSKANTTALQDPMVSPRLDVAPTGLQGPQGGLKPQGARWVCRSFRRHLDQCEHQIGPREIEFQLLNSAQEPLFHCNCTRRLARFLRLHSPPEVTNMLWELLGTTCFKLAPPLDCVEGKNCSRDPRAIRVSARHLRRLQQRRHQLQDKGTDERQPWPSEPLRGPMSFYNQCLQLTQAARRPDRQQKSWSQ
JMH597 growth = retest: inhibitors of Vibrio harveyi JMH597 growth. shares compounds with AI-2 QS modul. OD600 absorbance, 9 h; lacks LuxN and CqsS sensors. growth inhibition, % at 7.5 µM. 1% of 750 active. AID 2726;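 active = every replicate shows growth inhibition above 50%; inconclusive = at least half, but not all, replicates pass that cutoff; inactive = fewer than half of replicates pass it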
BB721 lum counter = retest counter-screen: luminescence loss in constitutive-on quorum sensing strain BB721. shares compounds with AI-2 QS modul. Vibrio harveyi BB721 luminescence, 9 h. inhibition, % at 7.5 µM. 95% of 750 active;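 active = inhibition above about 80% in every replicate, not just on average, limit read from the data; inconclusive = at least half of replicates past the limit, but not all; inactive = fewer than half of replicates past the limit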
BB721 growth rt = retest: blocks Vibrio harveyi BB721 growth | shares compounds with AI-2 QS modul | OD600 absorbance, 9 h | growth inhibition, % at 7.5 µM | 3% of 750 active | AID 2728;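 active = every replicate shows growth inhibition above 50%; inconclusive = at least half but not all replicates above 50% inhibition; inactive = under half of replicates above 50% inhibition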
JMH597 AI-2 mod = Vibrio harveyi AI-2 signaling luminescence modulation – JMH597 strain, confirmation; inhibition, % at 7.5 µM; Vibrio harveyi JMH597 AI-2 quorum sensing luminescence, 9 h; luxN and CqsS knockout, AI-2 only; shares compounds with AI-2 QS modul; 97% of 750 active;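 active = every replicate shows more than 75% inhibition of signal versus neutral control wells; inconclusive = half to three quarters of replicates exceed 75% inhibition; inactive = fewer than half of replicates exceed 75% inhibition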
Large screens that a line does not name were inactive (follow-up assays come after a bar, where shown). In the library only some 1.5% were active in any assay of this set; here they are far more common.

Cc1nc(C)c(-c2ccccc2)c(=O)[nH]1	none
CNC[C@@H]1Oc2ccc(NC(=O)Nc3ccc(F)cc3)cc2C(=O)N([C@@H](C)CO)C[C@H]1C	none (no result: AI-2 QS modul, Rin1-Abl PPI inh, sPLA2-III inh)
Cc1cccc(C)c1OCc1cc(C(=O)N(C)Cc2cc(C3CC3)n[nH]2)no1	none
COc1ccc(CN(C)C[C@@H]2Oc3c(NC(=O)c4cc(C)nn4C)cccc3C(=O)N([C@H](C)CO)C[C@H]2C)cc1	none (no result: AI-2 QS modul, Rin1-Abl PPI inh, sPLA2-III inh)
Cc1ccc(N2CCN(CC3CC=CCC3)CC2)cc1 (stereo not drawn)	none
Cc1ccc(OCc2cc(C(=O)N(C)Cc3cc(C4CC4)n[nH]3)no2)cc1C	AI-2 QS modul -81 | JMH597 growth inactive | BB721 lum counter 85 | BB721 growth rt inactive | JMH597 AI-2 mod 90
C[C@H](O)C#Cc1ccc2c(c1)O[C@@H](CN(C)Cc1cncnc1)[C@H](C)CN([C@@H](C)CO)S2(=O)=O	none (no result: AI-2 QS modul, Rin1-Abl PPI inh, sPLA2-III inh)
C[C@@H]1CN([C@@H](C)CO)C(=O)Cc2cc(NC(=O)NC3CCCCC3)ccc2O[C@@H]1CN(C)S(=O)(=O)c1ccccc1	none (no result: AI-2 QS modul, Rin1-Abl PPI inh, sPLA2-III inh)
CS(=O)(=O)c1ccc(Cl)c(NC(=O)c2ccc3ccccc3c2)c1	none
CC1(c2ccccc2)NC(=O)N(CC(=O)Nc2ccc3c(c2)OCO3)C1=O (stereo not drawn)	AI-2 QS modul -95 (no result: ARNT TACC3 PPI) | JMH597 growth inactive | BB721 lum counter 96 | BB721 growth rt inactive | JMH597 AI-2 mod 98
CC(C)Cc1ccc(S(=O)(=O)Nc2ccccn2)cc1	AI-2 QS modul -93 | JMH597 growth inactive | BB721 lum counter 98 | BB721 growth rt inactive | JMH597 AI-2 mod 100
COC(=O)c1ccc(-c2noc(CN3C[C@H]4CC[C@H]3C4)n2)cc1	AI-2 QS modul -84 (no result: ARNT TACC3 PPI) | JMH597 growth inactive | BB721 lum counter 94 | BB721 growth rt inactive | JMH597 AI-2 mod 96
COc1ccc(CNC(=O)c2cc(-c3cc(C)ccc3O)n[nH]2)cc1	AI-2 QS modul -79 | JMH597 growth inactive | BB721 lum counter inconclusive | BB721 growth rt inactive | JMH597 AI-2 mod 84
C[C@H]1CN([C@@H](C)CO)S(=O)(=O)c2ccc(-c3ccncc3)cc2O[C@H]1CN(C)C	none (no result: AI-2 QS modul, Rin1-Abl PPI inh, sPLA2-III inh)
CC1=NN(c2ccccc2)C(=O)/C1=C\C=C\c1ccccc1	none (no result: ARNT TACC3 PPI)
COc1ccc(NC(=O)Nc2ccc3c(c2)C(=O)N([C@@H](C)CO)C[C@@H](C)[C@@H](CN(C)S(=O)(=O)c2ccc(C)cc2)O3)cc1	none (no result: AI-2 QS modul, Rin1-Abl PPI inh, sPLA2-III inh)
CN(C)S(=O)(=O)c1cccc(NC(=O)CSc2ncnc3ccccc23)c1	none
COc1ccc(NC(=O)Cn2nc(C)c3ccccc3c2=O)cc1	AI-2 QS modul -92 | JMH597 growth inactive | BB721 lum counter 97 | BB721 growth rt inactive | JMH597 AI-2 mod 98
CCN(c1ccccc1)S(=O)(=O)c1ccc(Oc2ccccc2C(C)=O)nc1	none (no result: AI-2 QS modul)
CO/N=C\CC(=O)Nc1ccc(Oc2ccccc2)cc1	AI-2 QS modul -80 | JMH597 growth inactive | BB721 lum counter 84 | BB721 growth rt inactive | JMH597 AI-2 mod 91
CSCCC1NC(=O)N(CC(=O)Nc2ccc(N3CCCCC3)cc2)C1=O (stereo not drawn)	AI-2 QS modul -82 | JMH597 growth inactive | BB721 lum counter 91 | BB721 growth rt inactive | JMH597 AI-2 mod 95
O=[N+]([O-])c1ccc(NC2CCCC2)cc1	AI-2 QS modul -83 | JMH597 growth inactive | BB721 lum counter 93 | BB721 growth rt inactive | JMH597 AI-2 mod 94
COC(=O)/C=C/C(=O)Nc1cccc(C(F)(F)F)c1	AI-2 QS modul -89 | JMH597 growth inactive | BB721 lum counter 87 | BB721 growth rt inactive | JMH597 AI-2 mod 87
CCCc1nnc(NC(=O)CCN2C(=O)c3ccccc3C2=O)s1	AI-2 QS modul -87 | JMH597 growth inactive | BB721 lum counter 94 | BB721 growth rt inactive | JMH597 AI-2 mod 96
Nc1ccccc1Nc1cc(-c2ccccc2)nn1-c1cccc(Cl)c1	none
CC(C)(C)c1csc(NC(=O)Cn2cnc3ccccc3c2=O)n1	AI-2 QS modul -95 | JMH597 growth inactive | BB721 lum counter 97 | BB721 growth rt inactive | JMH597 AI-2 mod 98
CCCCn1c(S(=O)(=O)O)nc2ccccc21	none
C=CCNc1nc(Nc2ccc([N+](=O)[O-])cc2)nc(OCC)n1	none
Cc1cc(C(=O)NNC(=O)Nc2cccc(C(F)(F)F)c2)no1	AI-2 QS modul -90 (no result: ARNT TACC3 PPI) | JMH597 growth inactive | BB721 lum counter 98 | BB721 growth rt inactive | JMH597 AI-2 mod 98
CN(C)S(=O)(=O)c1ccc(NC(=O)CSc2ncnc3ccccc23)cc1	AI-2 QS modul -86 (no result: ARNT TACC3 PPI) | JMH597 growth inactive | BB721 lum counter 92 | BB721 growth rt inactive | JMH597 AI-2 mod 94
CCOC(=O)C1=C(C)NC(=S)NC1C (stereo not drawn)	AI-2 QS modul -82 (no result: ARNT TACC3 PPI) | JMH597 growth inactive | BB721 lum counter inactive | BB721 growth rt inactive | JMH597 AI-2 mod inactive
CCN(CC)S(=O)(=O)c1ccc(Oc2cccc(C(C)=O)c2)nc1	AI-2 QS modul -85 | JMH597 growth inactive | BB721 lum counter 95 | BB721 growth rt inactive | JMH597 AI-2 mod 96
CN(CC(=O)Nc1cccc(F)c1)C(=O)/C=C/c1ccc(S(=O)(=O)N2CCCCCC2)cc1	none (no result: AI-2 QS modul)
Cc1cccc(NC(=O)CN2C(=O)NC(Cc3ccccc3)C2=O)c1 (stereo not drawn)	AI-2 QS modul inconclusive | JMH597 growth inactive | BB721 lum counter 85 | BB721 growth rt inactive | JMH597 AI-2 mod 89
Cc1nn(CC(=O)Nc2ccc(C(=O)N(C)C)cc2)c(=O)c2ccccc12	AI-2 QS modul -90 | JMH597 growth inactive | BB721 lum counter 97 | BB721 growth rt inactive | JMH597 AI-2 mod 98
CCCNC(=O)N(C)C[C@@H]1Oc2cc(-c3cccnc3)ccc2S(=O)(=O)N([C@@H](C)CO)C[C@H]1C	none (no result: AI-2 QS modul, Rin1-Abl PPI inh, sPLA2-III inh)
Cc1ccccc1C(=O)O/N=C(\N)Cc1cccs1	AI-2 QS modul -87 | JMH597 growth inactive | BB721 lum counter 95 | BB721 growth rt inactive | JMH597 AI-2 mod 96
Cc1ccccc1-c1nnc(SCc2ccccc2F)o1	AI-2 QS modul -81 | JMH597 growth inactive | BB721 lum counter 95 | BB721 growth rt inactive | JMH597 AI-2 mod 96
O=C1CCCCC1Nc1ccc([N+](=O)[O-])cc1 (stereo not drawn)	none (no result: AI-2 QS modul)
CC(C)=CC(=O)OCC(=O)Nc1cccc([N+](=O)[O-])c1	AI-2 QS modul -89 | JMH597 growth inactive | BB721 lum counter 95 | BB721 growth rt inactive | JMH597 AI-2 mod 97
